Reference: PubChem BioAssay AID651820 (National Center for Advancing Translational Sciences (NCATS), 2012)
Hit rate of the full screen: of about 340,000 compounds, about 12,000 (3.5%) were called active. About 18% were inconclusive and are not listed. The list comes from a sample in which actives are over-represented; it also holds similar structures and randomly drawn compounds. A number with no mark means an inactive call. Calls come from the whole dose curve; as a rule, active = well fitted inhibition curve with a large enough effect; inconclusive = small, poorly fitted or top-dose-only effect, or another doubt; inactive = no such curve, though single readings can be large or run the other way.

test: qHTS Assay for Inhibitors of Hepatitis C Virus (HCV); conditions: Huh7.5.1 HCVcc-Cre infection, luciferase reporter, 44 h; series mostly up to 41.8 µM; activity change, negative = inhibition: at the top concentration
Procedure, shortened: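 Seed cells (1,000/well) for 4 h; treat with compound and infect with HCVcc-Cre, moi about 0.5. Incubate 44 h, then detect luciferase activity.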
% is set by controls: 0 for no effect and ±100 for the full control effect; potency is the fitted concentration of half-maximal effect.

| Compound | Potency | activity change, negative = inhibition |
| --- | --- | --- |
| Cc1ccc(C)c(-c2nnc(NC(=O)CS(=O)(=O)c3ccccc3)o2)c1 |  | 10% |
| O=C(NOCc1ccccc1)c1cccc([N+](=O)[O-])c1 |  | 3.65% |
| CN(CC#CCC(c1ccccc1)c1ccccc1)C(C)(C)C | 10 µM (active) |  |
| O=C(NCCSc1ncc(-c2ccccc2)[nH]1)c1ccco1 |  | -7.56% [at 8.37 µM] |
| CCC(=O)N1c2ccc(S(=O)(=O)NCc3ccco3)cc2CC1C (centres undefined) |  | 4.82% |
| COc1cccc(Oc2ccc(N)cc2)c1 |  | -21.4% |
| CCOc1ccc(S(=O)(=O)Nc2cccc(C(=O)NCC3(N4CCCCC4)CCCCC3)c2)cc1 | 12.6 µM (active) |  |
| COc1ccc([C@H]2CC(=O)C=C(/C=C/c3ccc(Cl)cc3)C2)cc1 |  | 20.6% |
| O=C(COC(=O)c1ncc(Cl)c(Cl)c1Cl)NCc1ccccc1 |  | 1.03% |
| COCC(C)NCc1cc(Br)ccc1OC (centres undefined) |  | 25.2% |
| O=C(COC(=O)c1cnccn1)Nc1ccc(Cl)cc1C(F)(F)F |  | 4.23% |
| Cc1ccccc1NC(=O)Cc1nc(COC(=O)c2ccc(C(F)(F)F)cc2)cs1 |  | -7.12% |
| COc1ccc(CCN2CC(C(=O)OCC(=O)NCc3ccccc3Cl)CC2=O)cc1OC (centres undefined) |  | -7.78% |
| CS(=O)(=O)N(CC(=O)N1CCc2ccccc2C1)c1ccc(Br)cc1 |  | 0.897% |
| CCOC(=O)c1c(C)[nH]c(C)c1S(=O)(=O)N(C)CC(=O)Nc1ccccc1C |  | 26.1% |
| CC(Sc1nnc(-c2cccs2)n1C1CC1)C(=O)NCC1CCCO1 (centres undefined) |  | 20.4% |
| CCc1ccccc1NC1c2ccccc2C(=O)N1c1cccnc1 (centres undefined) |  | 11.1% |
| O=C(NCC1(N2CCCCC2)CCCCC1)c1ccc(NS(=O)(=O)c2ccc(F)cc2)cc1 |  | 0.79% |
| COCCN(CCOC)S(=O)(=O)NC[C@H]1O[C@@H](n2cnc3c(N)ncnc32)[C@H](O)[C@@H]1O |  | 52.6% |
| Cc1ccc(Cn2c(NC(=O)c3ccco3)nc3ccccc32)cc1 |  | -3.39% |
| CSCc1cc(N(C)C)nc(SCc2ccc(Cl)cc2Cl)n1 | 8.91 µM (active) |  |
| COc1ccc2c(CC(=O)NNC(=O)c3ccccc3F)coc2c1 |  | 6.42% |
| COCC(C)n1c(SCC(=O)NC2CCCCC2C)nc2ccccc2c1=O (centres undefined) |  | 9.44% |
| COc1ccc(CCNC(=O)C2CCCN(Cc3nc(-c4cccc(Cl)c4)oc3C)C2)cc1OC (centres undefined) | 10 µM (active) |  |
| CC1=CC(C)(C)Nc2ccc(OC(=O)CN3C(=O)C4CCCCC4C3=O)cc21 (centres undefined) | 11.2 µM (active) |  |

| Compound | Potency | activity change, negative = inhibition |
| --- | --- | --- |
| Cc1cc2nc3n(c2cc1C)CC1CC(C(=O)NCCC(C)C)N(C)C31 (centres undefined) |  | 20.5% |
| O=C(NNC(=O)c1cc(-c2ccccc2Cl)nc2ccccc12)c1csc(N2CCOCC2)n1 |  | -18.7% |
| COc1ccc(C(=O)NCc2ccc(Cl)cc2)cc1S(=O)(=O)N1CCCC1 |  | 7.82% |
| CC[C@@]1(C(=O)OC)N[C@H](CN(C)C(C)=O)[C@@H]2C(=O)N(C)C(=O)[C@@H]21 |  | 18.4% |
| O=[N+]([O-])c1ccc(C=NN=Cc2ccc([N+](=O)[O-])cc2)cc1 |  | 3% |
| COc1ccc(CNC(=O)COC(=O)C(CCSC)N2C(=O)c3ccccc3C2=O)cc1 (centres undefined) |  | 4.01% |
| CNC[C@H](CC1CCCCC1)NC[C@H](NCCC1CCCC1)[C@H](C)O | 11.2 µM (active) |  |
| O=C1CC(C(=O)O)NC(=S)N1 (centres undefined) |  | -0.0683% |
| COc1cc(OC)nc(S(C)(=O)=O)n1 |  | 5.26% |
| CN1CCN(S(=O)(=O)c2cccc(C(=O)N3CCc4ccccc43)c2)CC1 |  | 21% |
| COc1cc(OC)c(C(=O)NNC(=O)c2ccc(NS(=O)(=O)c3cccs3)cc2)cc1OC |  | -11.4% |
| CC(NC(=O)c1ccccc1SCC(=O)N1CCCC1)c1ccccc1 (centres undefined) |  | 22.8% |
| COc1cc(OC)cc(C(=O)NNC(=O)Cc2cccs2)c1 |  | -4.33% |
| Nc1c(C(=O)OCC(=O)Nc2ccc(OC(F)F)cc2)[nH]c(=O)[nH]c1=O |  | 1.46% |
| COc1ccc(CNc2nc3c(c(=O)[nH]c(=O)n3C)n2Cc2ccccc2)cc1 |  | -2.18% |
| COc1ccc(-c2ccc(Nc3ccc(S(=O)(=O)N4CCCC4)cc3)nn2)cc1OC | 12.6 µM (active) |  |
| C=CCNc1scc(-c2ccccc2)[n+]1CC=C |  | 3.32% |
| CC(NC(=O)c1cccc(S(=O)(=O)N2CCc3ccccc3C2)c1)c1ccco1 (centres undefined) |  | 16.5% |
| CSCCC(NC(=O)c1ccco1)C(=O)Nc1cc(C)ccn1 (centres undefined) |  | 30.5% |
| O=C(NCCCO)c1cc2c([nH]c3ccccc32)c(-c2ccc(F)cc2)n1 | 14.1 µM (active) |  |
| CCc1cc2c(N3CCN(c4nnc(CC)s4)CC3)ncnc2s1 | 7.08 µM (active) |  |
| Cc1ccc(C(=O)NNC(=O)CSc2nnc3ccccn23)cc1 |  | -0.421% |
| CC1O[C@H](OC2C(COC3OC(CO)C(O)[C@H](O)C3O)OC(OC3CC[C@]4(C)C(CC[C@@]5(C)[C@@H]4C=C[C@]46OC[C@@]7(CCC(C)(C)C[C@H]74)C(O)C[C@@]56C)C3(C)C)C(O)C2O)C(O)C(O)C1O (some centres undefined) |  | 3.93% |
| C=CCc1ccc(OCC(O)CN2CCN(Cc3ccccc3)CC2)c(OC)c1 (centres undefined) |  | -23.4% |
| CC1(c2ccccc2)NC(=O)N(CC(=O)Nc2cc(Cl)ccc2N2CCOCC2)C1=O (centres undefined) |  | 10.1% |

| Compound | Potency | activity change, negative = inhibition |
| --- | --- | --- |
| Cc1cc(NC(=O)COc2ccccc2C#N)no1 |  | 10.6% |
| CC[C@]1(C(=O)OC)[C@H]2C(=O)N(C)C(=O)[C@H]2[C@H]2CN(C)C(=NCc3ccccc3)N21 |  | 3.22% |
| CC(C)(C)C(=O)Nc1cccc(-c2ccc[nH]2)n1 |  | -21% |
| NC(=O)COC(=O)/C=C/c1ccc2ccccc2n1 |  | -4.15% |
| COC(=O)C1CC2=C(CC(C)(C)CC2=O)N(c2ccccc2)C1=O (centres undefined) |  | 32.1% |
| O=C1NC(Cc2ccc(O)cc2)c2nc3ccc(Cl)cc3c(=O)n2-c2ccccc21 (centres undefined) |  | 4.73% |
| CN(c1ccccc1)S(=O)(=O)c1ccc(C(=O)NCCc2ccccc2)cc1 |  | -13% |
| O=C(Nc1cccc(-c2cccc(Cl)c2)c1)C1CCN(C2CCC2)CC1 | 12.6 µM (active) |  |
| CCCCn1c(=O)c(C(C)=O)c(O)c2ccccc21 |  | 1.24% |
| CCCCNC(=O)N(O)C1N(/N=C/c2ccccc2O)C(=S)SC1(C)C (centres undefined) | 7.08 µM (active) |  |
| O=C(C(c1ccccc1)c1ccccc1)N1CCN(CC(O)COc2ccccc2)CC1 (centres undefined) |  | -27.7% |
| O=C(NNc1nc(N2CCCC2)nc(N2CCCC2)n1)c1ccccc1 |  | -16.4% |
| CCOC(=O)N1CCN(CC(=O)c2c(C)[nH]c3ccccc23)CC1 |  | 3.72% |
| COc1cccc(CNS(=O)(=O)c2ccc3c(c2)CC(C)N3C(=O)C2CCC2)c1 (centres undefined) | 6.31 µM (active) |  |
| CCCCNC(=O)Cn1nc(C)c(S(=O)(=O)N2CCOCC2)c1C |  | 0.679% |
| CCOC(=O)C1=C(C)Nc2sc(C(=O)c3ccc(Br)cc3)c(N)c2C1c1ccc(C(=O)OC)cc1 (centres undefined) | 8.91 µM (active) |  |
| COc1ccccc1N(C)S(=O)(=O)c1ccc(C(=O)NC2CCCCCC2)cc1 | 11.2 µM (active) |  |
| O=C(O)COc1ccc(/C=N/O)cc1Br |  | 14.8% |
| CCOc1ncccc1C(=O)Nc1ccc(S(=O)(=O)Nc2nc(C)cc(C)n2)cc1 |  | 9.65% |
| NC(N)=N/N=C/c1ccc(OCc2ccc(Cl)cc2Cl)cc1 | 11.2 µM (active) |  |
| O=C(NCCc1ccc(F)cc1)c1n[nH]c2ccccc12 |  | -2.17% |
| Nc1c(N(Cc2ccco2)C(=O)c2cccc(F)c2)c(=O)[nH]c(=O)n1Cc1ccccc1 |  | 7.23% |
| Fc1ccc2cnc(-c3ccccc3)cc2c1 |  | 16.1% |
| CC(=O)c1c(C)oc2ccc(NS(=O)(=O)c3ccc(C(=O)O)cc3)cc12 |  | 3.69% |
| COC(=O)c1ccc(C(=O)OC)c(NC(=S)N2CCN(c3cc(Cl)ccc3C)CC2)c1 |  | 13.7% |

| Compound | Potency | activity change, negative = inhibition |
| --- | --- | --- |
| COc1ccccc1NC(=O)CSc1nc2sc3c(c2c(=O)n1-c1ccccc1)CCN(C)C3 |  | -9.03% |
| O=C(NCCCN1CCOCC1)c1ccc(N2CCCC2)c([N+](=O)[O-])c1 |  | 1.42% |
| COc1ccc(C(=O)NCc2ccccc2C)cc1S(=O)(=O)NC1CCCC1 |  | -2.86% |
| Cc1nnc(NCCO)c2ccccc12 |  | 21.6% |
| COc1ccc(-n2nnnc2SCc2nc(N)nc(N3CCOCC3)n2)cc1 |  | -19.5% |
| O=[N+]([O-])c1ccc(N2CCSCC2)cc1O |  | 0.816% |
| O=C(Nc1ccc(N2CCN(C(=O)c3ccccc3)CC2)c(Cl)c1)c1ncn[nH]1 |  | -21.7% |
| CCCCCCCN=C(C)c1ccccc1O |  | 16% |
| Cc1ccc(C(=O)c2ccc(N3CCN(C)CC3)c([N+](=O)[O-])c2)cc1 | 10 µM (active) |  |
| CCn1c(SCC(=O)NCC2CCCO2)nc2cc(S(=O)(=O)N3CCCCC3)ccc21 (centres undefined) |  | -16.5% |
| CC(C)(C)OC(=O)CNC(=O)c1[nH]cnc1C(=O)N[C@@H](CCCCN)C(=O)OC(C)(C)C |  | 21.6% |
| Cc1cccc(-c2nc(Nc3ccc(O)cc3)c3ccccc3n2)c1 | 12.6 µM (active) |  |
| CCN(CC)S(=O)(=O)c1ccc(N(C)Cc2ccc(C(F)(F)F)cc2)nc1 | 14.1 µM (active) |  |
| COc1ccccc1-c1nn(Cc2ccccc2)cc1C(=O)N1CCN(c2ncccn2)CC1 |  | 0.899% |
| Fc1ccc(/C=N/Nc2nc(-c3cccnc3)nc3ccccc23)cc1 |  | -28.7% |
| NC(=O)c1ccc(N2CCCC2)nc1 |  | 19% |
| O=C(CSc1nc(=O)n2ccccc2n1)Nc1ccc2c(c1)OCCO2 |  | -17.4% |
| COc1ccc(Sc2nc(-c3ccccc3)ncc2OC)cc1 |  | -21.6% |
| CC1(C)Cc2cccc(OCC(=O)N3CCN(c4ccc([N+](=O)[O-])cc4)CC3)c2O1 | 10 µM (active) |  |
| C[C@H](NC(=O)c1ccccc1Cl)C(=O)OCC(=O)N1CCN(c2ccccc2)CC1 |  | 12.9% |
| COc1ccc(N2CCN(C(=O)CCNC(=O)c3ccc(Br)cc3)CC2)cc1 |  | -26.5% |
| CC(=O)N1CCCc2cc(S(=O)(=O)N3CCCC(C(=O)NCc4ccc(Cl)cc4)C3)ccc21 (centres undefined) | 14.1 µM (active) |  |
| Cc1ccc(NC(=O)CSCC(=O)Nc2sccc2C#N)cc1 |  | 7.78% |
| CCC(=O)N(CCc1ccccc1)Cc1cc2cc(C)ccc2[nH]c1=O |  | 2.79% |
